“And” between values parts separate entries of the source, which are not always exact repeats. Equal values may be shown once. A number with no mark means an inactive call. Records with an inconclusive call do not appear. A call without a number means that no potency is given here. The source made the active and inactive calls. Unless noted, calls come from the whole dose curve; as a rule, active = well fitted curve in the direction sought with a large enough effect in the repeat runs; inconclusive = weak or mixed curves; inactive = no such curve, though single readings can be large; an effect the other way counts as inactive or inconclusive.
What was measured:
[1] = qHTS assay to identify small molecule agonists of the estrogen receptor alpha (ER-alpha) signaling pathway in the presence of an antagonist - cell viability counter screen (AID 1259386);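 note: series mostly up to about 92 µM; cells exposed to compounds for 22 h at 37 °C before the viability read; nearly all actives have a fitted effect of over 30% in size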
How it was run: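 Read-out: CellTiter-Fluor fluorescence after 1hr reagent incubation, measured in the same wells as the luciferase readout. VM7Luc4E2 cells were exposed to 15 compound concentrations with 10.0nM ICI-182,780 for 22hr at 37C.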

[2] = molecular target: Progesterone receptor (Homo sapiens) (UniProt P06401); test: qHTS assay to identify small molecule agonists of the progesterone receptor (PR) signaling pathway (AID 1346784; calls by dose curve; note: nearly all actives have a fitted effect of over 30% in size)
Sequence of Progesterone receptor (Homo sapiens) (P06401 whole entry, looked up): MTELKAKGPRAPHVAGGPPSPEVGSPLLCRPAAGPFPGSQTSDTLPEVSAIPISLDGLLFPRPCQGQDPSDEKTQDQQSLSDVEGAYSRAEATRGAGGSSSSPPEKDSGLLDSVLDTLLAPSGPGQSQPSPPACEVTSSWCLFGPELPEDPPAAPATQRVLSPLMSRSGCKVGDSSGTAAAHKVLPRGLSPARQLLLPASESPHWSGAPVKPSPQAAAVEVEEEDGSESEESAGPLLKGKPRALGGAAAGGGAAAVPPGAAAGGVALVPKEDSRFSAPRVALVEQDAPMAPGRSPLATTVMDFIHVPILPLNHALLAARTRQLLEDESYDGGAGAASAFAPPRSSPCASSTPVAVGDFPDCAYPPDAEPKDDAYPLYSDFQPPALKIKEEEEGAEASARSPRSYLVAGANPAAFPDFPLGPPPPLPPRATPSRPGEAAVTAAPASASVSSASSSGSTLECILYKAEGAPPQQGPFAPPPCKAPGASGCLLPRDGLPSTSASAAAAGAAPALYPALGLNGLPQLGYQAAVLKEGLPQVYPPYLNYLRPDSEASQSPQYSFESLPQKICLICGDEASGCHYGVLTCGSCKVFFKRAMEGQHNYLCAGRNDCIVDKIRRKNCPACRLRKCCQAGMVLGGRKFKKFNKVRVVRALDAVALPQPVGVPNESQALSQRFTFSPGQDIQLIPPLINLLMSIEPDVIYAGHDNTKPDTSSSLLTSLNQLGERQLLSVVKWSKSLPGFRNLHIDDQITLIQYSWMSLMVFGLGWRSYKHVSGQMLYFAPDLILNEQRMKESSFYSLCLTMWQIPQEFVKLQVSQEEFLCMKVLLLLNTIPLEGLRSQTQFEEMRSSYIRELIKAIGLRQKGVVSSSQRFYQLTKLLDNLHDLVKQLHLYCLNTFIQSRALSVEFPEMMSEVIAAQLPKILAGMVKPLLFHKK
How it was run: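 Seed PR-UAS-bla HEK 293T cells (2% charcoal-stripped FBS), incubate 6 hr at 37C; add compounds in DMSO, 16 hr at 37C; add LiveBLAzer B/G substrate, 2 hr RT; read fluorescence intensity.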

[3] = qHTS assay to identify small molecule antagonists of the progesterone receptor (PR) signaling pathway - cell viability counter screen (AID 1346798); note: series mostly up to about 92 µM; nearly all actives have a fitted effect of over 50% in size
How it was run: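 Measures cytotoxicity in parallel with the PR antagonist reporter read: HEK293T PR-UAS-bla cells get compound and R5020 for 16 hr, and remaining viable cells are quantified by CellTiter-Glo luminescence.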

[4] = qHTS assay to identify small molecule agonists of the progesterone receptor (PR) signaling pathway - cell viability counter screen (AID 1346799; calls by dose curve; note: nearly all actives have a fitted effect of over 45% in size)
How it was run: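 Using the same plates as the PR reporter screen, HEK293T PR-UAS-bla cells received compounds for 16 hr at 37C and were then lysed with CellTiter-Glo; luminescence was read 30 min later at room temperature.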

[5] = qHTS assay to identify small molecule antagonists of the TGF-beta/Smad signaling pathway - cell viability counter screen (AID 1346824); note: nearly all actives have a fitted effect of over 50% in size
How it was run: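 Cytotoxicity counter-screen run in the same wells as the beta-lactamase Smad reporter read: CellTiter-Glo luminescence after 30 min at room temperature. HEK 293T SBE-bla cells had 5 hr compound exposure at 37 C with TGF-beta1 (0.25 ng/mL stock).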

[6] = qHTS assay to identify small molecule agonists of the TGF-beta/Smad signaling pathway - cell viability counter screen (AID 1346829); note: top concentration of the series differs between compounds; nearly all actives have a fitted effect of over 45% in size
How it was run: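 Same-well cytotoxicity: CellTiter-Glo added after the 2 hr room-temperature beta-lactamase substrate step, luminescence measured 30 min later; cells had 5 hr of compound at 37 C.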

[7] = qHTS assay to identify small molecule agonists of the TGF-beta/Smad signaling pathway (AID 1346859; active = well fitted activation curve with a large enough effect in the signal ratio in the repeat runs, not every such curve was filed as active; the % refers to the signal ratio; note: series mostly up to about 77 µM)
How it was run: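 Beta-lactamase reporter activity downstream of Smad binding elements was measured in stably transfected HEK 293T cells; compounds were incubated for 5 hr, substrate for 2 hr at room temperature.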

[8] = molecular target: Thyrotropin-releasing hormone receptor (Homo sapiens) (UniProt P34981); test: qHTS assay to identify small molecule antagonists of the thyrotropin-releasing hormone receptor (TRHR) signaling pathway (AID 1346877; active = well fitted inhibition curve with a large enough effect in the repeat runs, not every such curve was filed as active; note: series mostly up to about 51 µM)
Sequence of Thyrotropin-releasing hormone receptor (Homo sapiens) (P34981 whole entry, looked up): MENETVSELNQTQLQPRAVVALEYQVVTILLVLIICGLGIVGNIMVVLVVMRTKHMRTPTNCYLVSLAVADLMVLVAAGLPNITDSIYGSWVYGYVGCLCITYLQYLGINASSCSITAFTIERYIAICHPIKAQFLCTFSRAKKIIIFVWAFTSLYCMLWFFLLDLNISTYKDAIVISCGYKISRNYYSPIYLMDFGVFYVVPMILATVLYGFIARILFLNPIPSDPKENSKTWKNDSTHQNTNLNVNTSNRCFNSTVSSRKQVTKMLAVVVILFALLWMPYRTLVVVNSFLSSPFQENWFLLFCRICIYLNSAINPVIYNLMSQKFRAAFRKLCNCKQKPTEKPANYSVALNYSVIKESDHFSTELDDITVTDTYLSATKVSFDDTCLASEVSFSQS
How it was run: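 HEK293/TRHR cells, 18 h, 37 °C; Ca2+ dye 2 h; cpd 5 min RT; TRH 1 nM final; fluorescence read 3 min, 1 s intervals; 15 concs, triplicate.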

[9] = molecular target: Thyrotropin-releasing hormone receptor (Homo sapiens) (UniProt P34981); test: qHTS assay to identify small molecule agonists of the thyrotropin-releasing hormone receptor (TRHR) signaling pathway (AID 1346891; calls by dose curve;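 note: HEK293 cells expressing TRHR with calcium dye readout; series mostly up to about 58 µM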)
How it was run: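 Overnight-plated (18 h, 37 °C, 5% CO2) TRHR-Hek293 cells; 2 h calcium dye at 37 °C; compound in DMSO; 3-min kinetic fluorescence read.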

[10] = Human pregnane X receptor (PXR) small molecule agonists, qHTS cell viability counter screen (AID 1346977); note: nearly all actives have a fitted effect of over 50% in size; note: potency is the fitted concentration of half-maximal effect
How it was run: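 After a 5hr pre-incubation, PXR-Luc HepG2 cells received compounds plus positive control in DMSO and were kept 24hr at 37C. Cell viability was quantified by fluorescence from CellTiter-Fluor added for the final hour.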

[11] = Caspase-3/7 induction in HepG2 cells by small molecules, qHTS assay (AID 1346978); note: nearly all actives have a fitted effect of over 15% in size
How it was run: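 Caspase-3/7 induction was measured by Caspase-Glo 3/7 luminescence (30 min, room temperature) after a 17 hr compound exposure of wild-type HepG2 cells seeded at 2,000 per well and pre-incubated 5 hr.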

[12] = Caspase-3/7 induction in CHO-K1 cells by small molecules, qHTS cell viability counter screen (AID 1346979); note: nearly all actives have a fitted effect of over 35% in size; note: potency is the fitted concentration of half-maximal effect
How it was run: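 Multiplexed with Caspase-Glo 3/7 in CHO-K1 cells, this counter screen added CellTiter-Fluor after 16hr of compound exposure and recorded fluorescence 1hr later.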

[13] = Caspase-3/7 induction in CHO-K1 cells by small molecules, qHTS assay (AID 1346980); note: nearly all actives have a fitted effect of over 15% in size
How it was run: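 Luminescent Caspase-Glo 3/7 read (30min, room temperature) quantified apoptosis induction. Cells were wild-type CHO-K1, treated with compound for 17hr at 37 C and 5% CO2.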

[14] = Caspase-3/7 induction in HepG2 cells by small molecules, qHTS cell viability counter screen (AID 1346981); note: series mostly up to about 92 µM; nearly all actives have a fitted effect of over 30% in size
How it was run: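 Fluorescence read-out of live-cell protease activity (CellTiter-Fluor) after 1 hr with reagent. This was measured in the same wells as the caspase-3/7 luminescence, on HepG2 cells exposed to DMSO-dissolved compounds for 16 hr at 37 C.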

[15] = molecular target: Nuclear receptor subfamily 1 group I member 2 (Homo sapiens) (UniProt O75469); test: Human pregnane X receptor (PXR) small molecule agonists, qHTS assay (AID 1346982); note: nearly all actives have a fitted effect of over 35% in size; note: potency is the fitted concentration of half-maximal effect
Sequence of Nuclear receptor subfamily 1 group I member 2 (Homo sapiens) (O75469 whole entry, looked up): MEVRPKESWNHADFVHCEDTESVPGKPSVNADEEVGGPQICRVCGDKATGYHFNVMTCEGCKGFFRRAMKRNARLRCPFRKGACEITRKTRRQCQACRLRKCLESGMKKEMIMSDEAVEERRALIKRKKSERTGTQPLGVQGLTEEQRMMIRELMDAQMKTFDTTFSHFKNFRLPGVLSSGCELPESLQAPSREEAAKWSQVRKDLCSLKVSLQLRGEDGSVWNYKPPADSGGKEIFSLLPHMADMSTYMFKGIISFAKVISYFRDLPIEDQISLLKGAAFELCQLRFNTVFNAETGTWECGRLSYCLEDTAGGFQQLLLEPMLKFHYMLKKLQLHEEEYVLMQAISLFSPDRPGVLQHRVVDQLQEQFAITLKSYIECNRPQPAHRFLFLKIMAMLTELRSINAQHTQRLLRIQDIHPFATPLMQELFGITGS
How it was run: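 HepG2 PXR-Luc reporter line, 5% charcoal-stripped FBS; 5 hr pre-incubation, compound (DMSO) 24 hr at 37 C/5% CO2; ONE-Glo 30 min RT; luminescence read-out.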

[16] = molecular target: Nuclear receptor subfamily 1 group I member 2 (Rattus norvegicus) (UniProt Q9R1A7); test: Rat pregnane X receptor (rPXR) activation by small molecules, qHTS assay (AID 1346983); conditions: rPXR luciferase reporter cells, One-Glo luminescence, 24 h; stronger effect = higher value; note: nearly all actives have a fitted effect of over 20% in size
Sequence of Nuclear receptor subfamily 1 group I member 2 (Rattus norvegicus) (Q9R1A7 whole entry, looked up): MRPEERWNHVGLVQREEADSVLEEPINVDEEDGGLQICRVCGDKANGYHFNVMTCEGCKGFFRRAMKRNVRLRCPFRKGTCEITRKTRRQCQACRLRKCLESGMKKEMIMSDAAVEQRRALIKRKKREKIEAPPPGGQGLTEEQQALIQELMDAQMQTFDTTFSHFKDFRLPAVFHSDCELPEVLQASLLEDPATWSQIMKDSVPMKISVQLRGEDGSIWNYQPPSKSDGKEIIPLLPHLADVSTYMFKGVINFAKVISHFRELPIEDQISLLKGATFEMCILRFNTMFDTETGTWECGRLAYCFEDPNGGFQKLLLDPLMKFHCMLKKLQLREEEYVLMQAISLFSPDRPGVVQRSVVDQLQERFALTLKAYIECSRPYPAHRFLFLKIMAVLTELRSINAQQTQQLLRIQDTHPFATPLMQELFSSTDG
How it was run: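 Luminescent readout (One-Glo luciferase, 30 min room temperature) followed 24 hr compound treatment at 37 C of rPXR cells plated 2,000 per well and preincubated 5hr; qHTS format with compounds delivered in DMSO.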

[17] = molecular target: Nuclear receptor subfamily 1 group I member 2 (Homo sapiens) (UniProt O75469); test: CYP3A4 induction through human pregnane X receptor (PXR) by small molecules, qHTS assay (AID 1346984); note: nearly all actives have a fitted effect of over 40% in size; note: potency is the fitted concentration of half-maximal effect
How it was run: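 HepG2-derived DPX-2 line carrying PXR plus a CYP3A4-promoter luciferase reporter; cells plated 5 hr, compound-exposed 24 hr at 37C. CYP3A4 activity probed with 3uM (final) Luciferin-IPA for 3hr, then luciferase read after One-Glo.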

[18] = molecular target: Nuclear receptor subfamily 1 group I member 2 (Homo sapiens) (UniProt O75469); test: Human pregnane X receptor (PXR) activation by small molecules, qHTS assay (AID 1346985); note: nearly all actives have a fitted effect of over 40% in size; note: potency is the fitted concentration of half-maximal effect
How it was run: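 DPX-2 cells (HepG2 co-transfected with a PXR response element and a CYP3A4-promoter luciferase construct) were seeded at 2,000 per well, rested 5 hr at 37C, then exposed to DMSO-dissolved compounds for 24 hr. Activation was read as luciferase luminescence.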

[19] = molecular target: Progesterone receptor (Homo sapiens) (UniProt P06401); test: qHTS assay to identify small molecule antagonists of the progesterone receptor (PR) signaling pathway (AID 1346795; active = well fitted inhibition curve with a large enough effect in the signal ratio in the repeat runs, not every such curve was filed as active; the % refers to the signal ratio; note: potency is the fitted concentration of half-maximal effect)
How it was run: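 Screening used a GripTite HEK293T line with PR-responsive UAS-beta-lactamase. Cells were challenged with compound in the presence of 1 nM R5020 final for 16 hr at 37C; B/G FRET substrate, 2 hr room temperature, fluorescence.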

Structure (SMILES)	Potency [1]	Potency [2]	Potency [3]	Potency [4]	Potency [5]	outcome [6]	outcome [7]	outcome [8]	outcome [9]	Potency [10]	Potency [11]	Potency [12]	outcome [13]	Potency [14]	Potency [15]	max activation [16] [%]	Potency [17]	Potency [18]	Potency [19]
CCOC(=O)c1ccc(C)cc1	inactive	inactive	inactive	inactive	inactive	inactive	inactive	inactive	inactive	inactive	inactive	inactive	inactive	inactive	inactive				
N#Cc1ccc(C2CCCc3cncn32)cc1 (stereo not given)	inactive	inactive	inactive	inactive	inactive	inactive	inactive	inactive	inactive	inactive	inactive	inactive	inactive		inactive				
FC(F)OC(Cl)C(F)(F)F (stereo not given)		inactive		inactive	inactive	inactive	inactive		inactive	inactive	inactive	inactive	inactive	inactive	inactive	-3.14	inactive	inactive	
CC(=O)CC(C)(C)C1CCCCC1			inactive	inactive	inactive	inactive	inactive	inactive	inactive	inactive	inactive	inactive	inactive	inactive	inactive				
CC(C[N+](C)(C)C)OC(N)=O (stereo not given)	inactive	inactive	inactive	inactive	inactive	inactive	inactive	inactive	inactive	inactive	inactive	inactive	inactive	inactive	inactive	0.875	inactive	inactive	inactive
Cc1c(O)cccc1O		inactive	inactive	inactive	inactive		inactive	inactive	inactive	inactive	inactive	inactive	inactive	inactive	inactive				inactive
O=C(CCCN1CCC(O)(c2cccc(C(F)(F)F)c2)CC1)c1ccc(F)cc1	inactive	inactive	inactive		inactive	inactive	inactive	inactive	inactive	inactive	inactive	inactive		inactive	inactive	1.11	4.47 µM (active)	12.6 µM (active)	
NS(=O)(=O)c1cc2c(cc1Cl)NC(C1CC3C=CC1C3)NS2(=O)=O (stereo not given)		inactive	inactive	inactive	inactive	inactive	inactive		inactive	inactive	inactive	inactive		inactive	inactive				inactive
OC(CCN1CCCCC1)(c1ccccc1)C1CC2C=CC1C2 (stereo not given)	inactive	inactive	inactive	inactive	inactive		inactive		inactive		inactive	inactive		inactive	10.6 µM (active)	-2.76	28.2 µM (active)		inactive
COC(=O)c1ccc(C)cc1C1=NC(C)(C(C)C)C(=O)N1 (stereo not given)	inactive	inactive	inactive	inactive	inactive		inactive		inactive	inactive	inactive	inactive		inactive					inactive
CN(C(=O)c1c(O)c2ccccc2n(C)c1=O)c1ccccc1	inactive		inactive			inactive	inactive			inactive	inactive	inactive	inactive	inactive		-3.59			inactive
O=[N+]([O-])c1ccc(F)cc1F	inactive	inactive	inactive	inactive	inactive	inactive	inactive			inactive	inactive	inactive	inactive	inactive	inactive				inactive
O=C1OC(=O)C2CCCCC12 (stereo not given)	inactive		inactive	inactive	inactive	inactive	inactive			inactive	inactive	inactive	inactive	inactive	inactive				inactive
CC(C(=O)O)c1ccc(CC2CCCC2=O)cc1 (stereo not given)		inactive	inactive	inactive		inactive	inactive	inactive	inactive	inactive	inactive	inactive	inactive	inactive	inactive				inactive
CCCCC(CC)COC(=O)c1ccccc1O (stereo not given)	inactive	inactive		inactive	inactive		inactive	inactive	inactive	inactive	inactive	inactive	inactive	inactive	inactive	-4.33	inactive	inactive	
O=c1cc(-c2ccccc2)oc2ccccc12	inactive				inactive	inactive	inactive		inactive	inactive	inactive	68.2 µM (active)		inactive	54.5 µM (active) and 24.2 µM (active)				61.1 µM (active)
COc1ccc(CCN(C)CCCC(C#N)(c2cc(OC)c(OC)c(OC)c2)C(C)C)cc1OC (stereo not given)		inactive	inactive	inactive	inactive		inactive	inactive	inactive	26.6 µM (active)	inactive	inactive	inactive		4.73 µM (active)				inactive
NC(CSCC(=O)O)C(=O)O (stereo not given)	inactive		inactive	inactive	inactive	inactive	inactive	inactive	inactive	inactive	inactive	inactive	inactive	inactive	inactive	-3.73	inactive	inactive	inactive
O=C(O)CNC(=O)c1ccc([N+](=O)[O-])cc1	inactive	inactive	inactive	inactive	inactive	inactive	inactive	inactive	inactive	inactive	inactive	inactive	inactive	inactive	inactive				inactive
N=C(N)c1ccc2cc(OC(=O)c3ccc(N=C(N)N)cc3)ccc2c1	inactive	inactive	inactive	inactive	inactive	inactive	inactive	inactive	inactive	inactive	inactive	inactive	inactive	inactive	inactive	-2.79	inactive	inactive	inactive
CCCCCOC(=O)CCCCC	inactive	inactive	inactive	inactive	inactive	inactive	inactive		inactive	inactive	inactive	inactive	inactive	inactive	inactive				inactive

Source: PubChem BioAssay (Tox21)
